An excerpt weighted towards active compounds, which were near 3.4% of everything screened.
PAX8 reporter = inhibitors of PAX8 transcriptional activity in RMG-I cells; AID 652154; 1.2% of 360,000 active; inhibition, % at 12.6 µM; RMG-I TPO-luciferase reporter, SteadyGlo, 24 h;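 active means mean replicate inhibition at least 60% with every replicate also reaching 60%; inconclusive means only one of the two criteria is met; inactive means mean below 60% and not all replicates reaching 60%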;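 further: luciferase light reporting Pax8 driven TPO promoter activity; plate controls were median of neutral control wells for no effect and mitoxantrone controls for full effect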
Ecoli rRNA inh = inhibits bacterial ribosomal RNA function over humanized ribosomes. E. coli WT GFP vs humanized-ribosome RFP mutants, fluorescence, 24 h; hits give low values; DMSO median 0, no signal -100. GFP signal change (wild-type ribosome), % (concentration not given with the values). 1.6% of 350,000 active. AID 720706;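 active means significant combined selectivity score with lowered wild-type GFP, culture density cut under 30%, mutant RFP and density less affected; inactive means any of these conditions unmet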
SIRT5 inh = sirtuin-5 (human) deacylase inhibition. Q9NXA8. Purified SirT5, succinyl-peptide AMC, trypsin-coupled fluorescence. inhibition, % at 15 µM. 1.1% of 330,000 active; in the data active means inhibition above about 15%; inconclusive means no clear call, values can overlap the other calls
Target sequence (Q9NXA8 whole entry, looked up): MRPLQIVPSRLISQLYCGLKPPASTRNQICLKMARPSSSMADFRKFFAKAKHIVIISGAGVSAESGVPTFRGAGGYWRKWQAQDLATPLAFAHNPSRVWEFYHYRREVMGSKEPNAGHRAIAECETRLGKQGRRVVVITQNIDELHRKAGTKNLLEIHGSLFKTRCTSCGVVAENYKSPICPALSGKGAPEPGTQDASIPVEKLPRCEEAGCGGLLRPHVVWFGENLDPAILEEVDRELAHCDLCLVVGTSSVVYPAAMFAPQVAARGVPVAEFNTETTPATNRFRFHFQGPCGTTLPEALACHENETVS
EWS-Fli inh = blocks EWS/Fli oncoprotein-driven transcription | 0.67% of 350,000 active | inhibition, % at 12.6 µM | A673 NR0B1-luciferase reporter, viability-normalised;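 active means mean inhibition of at least 50% after viability correction, with every replicate also passing that limit; inconclusive means mean reaches 50% but only one of two replicates passes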;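 further: firefly luciferase signal divided by Alamar Blue viability fluorescence both relative to DMSO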
PGC1a acetyl inh = modulators of PGC1a acetylation; U2OS PGC1a acetylation, AlphaScreen anti-acetyl-lysine; with virally co-expressed GCN5 acetyltransferase; inhibition, % at 15.6 µM; 0.17% of 350,000 active; AID 651687;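 active means every replicate shows inhibition of at least 40%; inconclusive means mean inhibition at least 40% but some replicate below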;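 further: 0% = neutral control wells and 100% = positive control wells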
LGR2 inh = Drosophila LGR2 receptor signaling inhibition. 0.35% of 380,000 active. inhibition, % at 9.99 µM. HEK293 LGR2, CRE-luciferase, bursicon-stimulated, 4 h;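 active means drop in luminescence signal, shown as inhibition above about 50% in the replicate tests, limit read from the data, passing the limit was not always enough; inconclusive means probably only some replicates passing the limit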;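 further: agonist challenge used bursicon conditioned medium at about half maximal strength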
An asterisk follows results filed as active.

What do the screens show for `COc1ccccc1OCC(=O)Nc1ccncc1`?
PAX8 reporter: 8; Ecoli rRNA inh: 3; SIRT5 inh: -2; EWS-Fli inh: -3; PGC1a acetyl inh: 4; LGR2 inh: 8

What do the screens show for `C[C@H]1CCCCO[C@H](CN(C)C(=O)Nc2ccc(C(F)(F)F)cc2)[C@@H](C)CN([C@@H](C)CO)C(=O)c2cc(NS(=O)(=O)c3ccc(F)cc3)ccc2O1`?
PAX8 reporter: 84*; Ecoli rRNA inh: 2; SIRT5 inh: 4; EWS-Fli inh: 4; PGC1a acetyl inh: -3; LGR2 inh: 17

How did COc1ccc(CCN2C(=O)c3cccc4c(C(=O)N5CCCCC5)ccc(c34)C2=O)cc1OC do in these assays?
PAX8 reporter: 12; Ecoli rRNA inh: 3; SIRT5 inh: -4; EWS-Fli inh: 11; LGR2 inh: 102*

Results for c1ccc(-c2c[n+]3c(n2-c2ccccc2)CCC3)cc1 ?
PAX8 reporter: 10; Ecoli rRNA inh: 2; SIRT5 inh: 1; EWS-Fli inh: 20; LGR2 inh: 0

What do the screens show for `C[C@H]1CCCCO[C@H](CN(C)C(=O)Nc2cccc3ccccc23)[C@@H](C)CN([C@@H](C)CO)C(=O)c2cc(NC(=O)CCC(F)(F)F)ccc2O1`?
PAX8 reporter: 71*; Ecoli rRNA inh: 0; EWS-Fli inh: 15; PGC1a acetyl inh: -19; LGR2 inh: 16

Results for COc1ccccc1/C=C/C=N/n1c(-c2ccncc2)n[nH]c1=S ?
LGR2 inh: 5

Results for Cc1ccc(S(=O)(=O)Nc2ccc3c(c2)C(=O)N([C@H](C)CO)C[C@H](C)[C@H](CN(C)Cc2ccc(C(F)(F)F)cc2)O3)cc1 ?
PAX8 reporter: 20; Ecoli rRNA inh: 0; EWS-Fli inh: 14; PGC1a acetyl inh: -7; LGR2 inh: 7

How did CC(=O)N1[C@@H]2Cn3c(ccc(-c4ccccc4)c3=O)[C@H]1[C@@H](C(=O)NCCCN1CCOCC1)[C@@H]2CO do in these assays?
PAX8 reporter: -18; Ecoli rRNA inh: 4; SIRT5 inh: -39; EWS-Fli inh: -5; PGC1a acetyl inh: 19; LGR2 inh: 4

How did Cc1cccc(NC(=O)NNC(=O)c2ccc3ccccc3c2O)c1 do in these assays?
PAX8 reporter: 5; Ecoli rRNA inh: -12; SIRT5 inh: 4; PGC1a acetyl inh: 4; LGR2 inh: 11

How did N/C(=N\OC(=O)Cc1ccccc1)c1cccnc1 do in these assays?
LGR2 inh: -24

What do the screens show for `C=C1C(=O)O[C@@H]2[C@H]3O[C@]3(C)CC/C=C(\C)CC[C@@H]12`?
PAX8 reporter: 101*; SIRT5 inh: -2; EWS-Fli inh: 2; LGR2 inh: 20

What do the screens show for `CCNC(=O)C[C@@H]1CC[C@H]2[C@@H](COC[C@H](O)CN2C(=O)c2cccnc2)O1`?
PAX8 reporter: 16; Ecoli rRNA inh: -2; SIRT5 inh: 17*; EWS-Fli inh: -7; PGC1a acetyl inh: -7; LGR2 inh: -5

How did COc1ccc2c3c(n(C)c2c1)[C@H](CO)N(S(C)(=O)=O)CC31CN(C(=O)C2CC2)C1 do in these assays?
Ecoli rRNA inh: 7; EWS-Fli inh: 6; PGC1a acetyl inh: 0; LGR2 inh: -23

Results for Oc1ccccc1C1NN=C(c2ccccc2)S1 (stereo not given) ?
PAX8 reporter: -49; Ecoli rRNA inh: 23; SIRT5 inh: -7; EWS-Fli inh: -18; PGC1a acetyl inh: -10; LGR2 inh: 36

Assay outcomes: PubChem BioAssay, Broad Institute
